Compound activity as filed in PubChem BioAssay.
A selection follows.
aSyn 5UTR act – Activators via SNCA 5'UTR binding, MLPCN. alpha-synuclein 5'UTR reporter, activators screen. activity score, % (tested at 7.5 µM), hits read low. hit rate 7.1% among 300,000. AID 1814; in the data active means activity score below about -60%
Hits are given with their value; - = inactive.

SMILES	aSyn 5UTR act
O=C(Nc1ccc(F)cc1)c1ccc2nc[nH]c2c1	-82
Cc1ccc(SC(C)c2nc(-c3ccccc3)no2)cc1 (stereo not drawn)	-97.6
CSc1ccc(/C=C/C(=O)NC(=O)c2ccccc2O)cc1	-119
CCOC(=O)c1ccc(CSc2nnc(N)s2)cc1	-73.6
N#Cc1ccc(N2Cc3ccccc3C2=NC(=O)c2cccnc2Cl)cc1	-106
O=C(Nc1ccccc1)c1ccc(OC(=O)c2ccccc2)cc1	-63
CCOC(=O)/C(C#N)=C1/C=CN(c2ccc(C)cc2)C=N1	-97
Cc1c(/C=C/C(=O)c2ccccc2O)cnn1C	-227
CC1CCC(NC(=O)Cn2ncc3ccccc32)CC1 (stereo not drawn)	-113.3
CC(C)(C)C(=O)NC(=S)Nc1sc2c(c1C(N)=O)CCC2	-87.8
Cc1cccc(NC(=S)N2N=CCC2c2ccccc2)c1 (stereo not drawn)	-125
Cc1ccc(OCCn2cnc3ccccc3c2=O)c([N+](=O)[O-])c1	-157
CCS(=O)(=O)c1ncc(Cl)c(C(=O)Nc2ccc(S(=O)(=O)N(C)c3ccccc3)cc2)n1	-
Cc1c(/C=C/C(=O)c2ccc(Cl)s2)cnn1C	-163
Cn1c(=O)n(C)c2cc(S(=O)(=O)Nc3cc(Cl)ccc3O)ccc21	-71.5
CCCCN(CC)CCNC(=O)c1cc2c(-c3ccccc3F)nn(C)c2s1	-74.8
CCCC(=O)N1CCN(c2nc3ccccc3s2)CC1	-104
Cc1cc(N2CCOCC2)nc2ccc(NC(=O)CCC(=O)N3CCN(c4ccccc4)CC3)cc12	-87.4
S=C(NCC1CCCO1)Nc1ccc(Cl)cc1Cl (stereo not drawn)	-87
CCc1ccc(/C=N\NC(=O)c2ccc(Br)o2)s1	-167
O=C(NC1CCCCCC1)c1ccc(CN2CCOCC2)cc1	-122
Cc1ccc2nc(NC(=O)CSCC(=O)OCC(=O)c3ccc(Br)cc3)sc2c1	-
CC(C)c1ccc(C(=O)N(c2ccccn2)C(C)c2ccco2)cc1 (stereo not drawn)	-160.7
COc1ccc2[nH]c3nc(SC(C)C)nnc3c2c1	-
COc1ccc(-c2nnc(SCC(=O)c3ccc[nH]3)n2-c2ccccc2)cc1	-70
SMILES	aSyn 5UTR act
Cc1ccc(NC(=O)c2oc3ccccc3c2C)nc1	-94
CCOc1ccc2[nH]c3c(NCCCOC)ncnc3c2c1	-96
O=C(c1ccc(F)cc1)c1ccc(N2CCCCC2)cc1	-144.5
O=C(CN1CCCCC1)Nc1nc(-c2ccc(Cl)cc2)cs1	-74.5
CSc1ccc(/C=C/C(=O)c2ccc(O)cc2)cc1	-172.0
COc1ccc(OC)c(/C=C/C(=O)c2ccc3c(c2)OCCO3)c1	-155.8
COc1nc(C)ccc1-c1noc(-c2ccncc2)n1	-124.9
COc1cc(/C=N/NC(=O)c2nnn(-c3nonc3N)c2C(C)C)ccc1OCc1ccccc1	-82.2
COc1ccc(CNC(=O)C(C)Sc2nc3ccccc3c(=O)n2CCCN2CCOCC2)cc1 (stereo not drawn)	-
Cc1cccc(C(=O)Nc2sc(C)c(-c3ccccc3)c2C#N)c1	-259.6
CN(c1ccc(C(=O)Nc2nccs2)cc1)S(=O)(=O)c1ccccc1	-104
CCC1CCCCN1CCCNC(=O)c1ccc2nc(N3CCCCC3)sc2c1 (stereo not drawn)	-280
O=C(Nc1nc2ccccc2s1)c1c(F)cccc1Cl	-86.2
Cc1ccc(NC(=O)CSc2nc3ccccc3c3nc4ccccc4n23)cc1	-
O=C(C1CC(c2ccccc2O)=NO1)N1CCCCC1 (stereo not drawn)	-112.1
CCn1c(=O)c(C(=O)Nc2ccsc2C(=O)OC)c(O)c2ccccc21	-65
C=CCSc1n[nH]c(-c2ccc(OCCCC)cc2)n1	-89.2
Cc1oc(-c2ccc(Cl)cc2)cc1C(=O)O	-83
COc1ccc(-n2ncc3c(NCc4cccs4)ncnc32)cc1	-171
c1ccc2nc3c(nc2c1)c1ccccc1n3CCN1CCOCC1	-80
CNC(C)C#Cc1ccc2c(=O)c3cc(C)c(C)cc3oc2c1 (stereo not drawn)	-226.9
COc1cccc(-c2noc(C3CCCN(C(=O)c4ccccc4OC)C3)n2)c1 (stereo not drawn)	-85
O=C(Nc1nc2c(Cl)ccc(Cl)c2s1)c1ccco1	-184
Cn1c(CN2CCCCC2)nc2cc(NC(=O)c3ccccc3)ccc21	-73.4
COc1cc2ccccc2cc1C(=O)Nc1nccs1	-256.0
S=C(NNC(=S)Nc1ccccc1)Nc1ccccc1	-145
